Test systems include K-562 leukemia; MALME-3M melanoma; MDA-MB-231 breast; RXF 393 renal; SF-268 CNS; SF-295 CNS; SF-539 CNS; UACC-257 melanoma; M14 melanoma; HCT-15 colon; HT29 colon; SNB-75 CNS; SNB-19 CNS; U251 CNS; PC-3 prostate; UACC-62 melanoma; SK-MEL-28 melanoma; SK-MEL-2 melanoma; LOX IMVI melanoma; SK-MEL-5 melanoma.
Common to all, as to test: NCI-60 one-dose screen, 48 h (100 = growth as untreated, 0 = no growth, -100 = all killed)
What all share (conditions): 10 µM unless noted

Compounds without any hit were thinned out: in the full panel of roughly 83,000, 20% have a hit.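 For each line, cells grew in 96-well plates with the test compound present at a single concentration for 48 hours.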 Values without a mark were called inactive. Active and inactive are the calls of the source. Rule for the calls: active = growth percent below 10; inactive = the rest.

These results are taken from PubChem BioAssay (NCI).

For `CN(C)c1ccc(/C=C2\Cc3c(F)ccc(Br)c3C2=O)cc1`, the growth in the assay with K-562 leukemia is 98.4%; in the assay with MALME-3M melanoma it was 92.8%; in the assay on MDA-MB-231 breast, 90.8%; in the assay on RXF 393 renal, 108%; in the assay on SF-268 CNS, 101%; in the assay on SF-295 CNS, 101%. For the same compound, the growth was 97.5% in the assay with SF-539 CNS; 91.3% in the assay with UACC-257 melanoma; 92.1% in the assay with M14 melanoma; 96.9% in the assay on HCT-15 colon; 104% with HT29 colon; 87.8% with SNB-75 CNS. Moreover, the growth with SNB-19 CNS is 93.1%; in the assay with U251 CNS it was 91.6%; in the assay with PC-3 prostate, 92%; with UACC-62 melanoma, 83.3%; in the assay on SK-MEL-28 melanoma it was 97.4%; in the assay on SK-MEL-2 melanoma, 108%.
As for `Cc1nc(-c2cc3ccccc3oc2=O)ccc1C(=O)/C=C/c1ccc(Cl)c(Cl)c1`, the growth in the assay on K-562 leukemia is 103%; in the assay with MALME-3M melanoma, 96.9%; in the assay on MDA-MB-231 breast, 95.5%; in the assay on RXF 393 renal it was 119%; in the assay with SF-268 CNS, 99.8%; in the assay on SF-295 CNS, 95.7%. In addition, the growth was 92.5% in the assay on SF-539 CNS; 120% in the assay with UACC-257 melanoma; 107% in the assay with M14 melanoma; 107% with HCT-15 colon; 114% in the assay on HT29 colon; 95.2% in the assay with SNB-75 CNS. Besides, the growth is 98.5% with SNB-19 CNS; 99.4% in the assay on U251 CNS; 101% in the assay on PC-3 prostate; 100% with UACC-62 melanoma; 86.9% with LOX IMVI melanoma; 106% in the assay on SK-MEL-28 melanoma. Further, in the assay on SK-MEL-2 melanoma, the growth is 134%.
Turning to `CS(=O)(=O)Nc1ccc(-c2nn(-c3ccc(S(C)(=O)=O)cc3)cc2/C=C/C(=O)c2ccc(NC(=O)CO[N+](=O)[O-])cc2)cc1`, the growth was 102% with K-562 leukemia; 107% in the assay with MALME-3M melanoma; 93.4% in the assay on MDA-MB-231 breast; 95% in the assay with RXF 393 renal; 108% with SF-268 CNS; 97.2% in the assay on SF-295 CNS. The growth in the assay with SF-539 CNS is 101%; in the assay with UACC-257 melanoma it was 103%; with M14 melanoma, 111%; in the assay with HCT-15 colon, 99.6%; in the assay on HT29 colon, 104%; in the assay with SNB-75 CNS, 108%. Also, the growth was 100% in the assay with SNB-19 CNS; 101% in the assay with U251 CNS; 98.2% in the assay with PC-3 prostate; 100% in the assay with UACC-62 melanoma; 93.2% in the assay with LOX IMVI melanoma; 104% in the assay with SK-MEL-28 melanoma. In addition, in the assay on SK-MEL-2 melanoma, the growth was 97.3%.
As to `COc1cccc(NC2=CC(=O)C(C)=C(C)C2=O)c1`, the growth in the assay on K-562 leukemia was 12.5%; with MALME-3M melanoma, 101%; in the assay on MDA-MB-231 breast it was 41.4%; in the assay on RXF 393 renal it was 55.8%; in the assay on SF-268 CNS, 74.5%; in the assay on SF-295 CNS, 105%. Besides, the growth is 21.7% in the assay with SF-539 CNS; 54.7% in the assay with UACC-257 melanoma; 97% with M14 melanoma; 91.9% in the assay with HCT-15 colon; 98.3% in the assay with HT29 colon; 99.8% in the assay on SNB-75 CNS. The growth in the assay with SNB-19 CNS was 97.7%; in the assay with U251 CNS, 95.1%; with PC-3 prostate, 36.3%; with UACC-62 melanoma it was 91.8%; with SK-MEL-28 melanoma, 96.5%; in the assay on SK-MEL-2 melanoma it was 83.6%.
With `COc1cc(/C=C/C(=O)c2ccc(C)cc2)ccc1Oc1nc(NCCO)nc(N2CCOCC2)n1`, the growth with K-562 leukemia was 6.48% (active); in the assay on MALME-3M melanoma, 71.6%; in the assay on MDA-MB-231 breast it was 67.7%; in the assay on RXF 393 renal, 82.1%; in the assay on SF-268 CNS, 66.1%; in the assay with SF-295 CNS it was 79.8%. In addition, the growth was 39.5% with SF-539 CNS; 101% with UACC-257 melanoma; -64.4% (active) in the assay on M14 melanoma; 14.5% in the assay with HCT-15 colon; 19.4% in the assay with HT29 colon; 93.7% in the assay with SNB-75 CNS. Besides, the growth was 44% in the assay with SNB-19 CNS; 34.6% with U251 CNS; 30.6% in the assay with PC-3 prostate; 43.7% in the assay with SK-MEL-5 melanoma; 53.4% with UACC-62 melanoma; 99.9% with SK-MEL-2 melanoma.
Consider `CO/N=C1\CCc2c(sc(NC(=O)c3cccc(C(F)(F)F)c3)c2C(N)=O)C1`, for which the growth in the assay on K-562 leukemia was 70.1%; in the assay on MALME-3M melanoma it was 29.4%; with MDA-MB-231 breast it was 37.7%; in the assay with RXF 393 renal, -6% (active); in the assay on SF-268 CNS it was 51.8%; with SF-295 CNS, 30.8%. For the same compound, the growth with SF-539 CNS is 34.2%; in the assay on UACC-257 melanoma, 66%; with M14 melanoma, 47.7%; in the assay on HCT-15 colon, 64.6%; in the assay on HT29 colon, 51.2%; in the assay with SNB-75 CNS, -58.4% (active). Besides, the growth was 27.7% in the assay with SNB-19 CNS; 3.28% (active) with U251 CNS; 64.8% with PC-3 prostate; 76.8% with UACC-62 melanoma; 60.3% in the assay with SK-MEL-28 melanoma; 63.9% in the assay on SK-MEL-2 melanoma.
As for `COc1cc(/C=C/C(=O)c2cc(OC)c(OC)c(OC)c2)ccc1OCc1ccccc1`, the growth in the assay on K-562 leukemia was 10.2%; in the assay on MALME-3M melanoma, 63.1%; with MDA-MB-231 breast, 47.7%; in the assay with RXF 393 renal, 75%; in the assay with SF-268 CNS, 43.3%; with SF-295 CNS it was 50.8%. For the same compound, the growth in the assay on SF-539 CNS is 8.77% (active); in the assay with UACC-257 melanoma, 68.9%; in the assay on M14 melanoma, 65.7%; with HCT-15 colon, 13.3%; in the assay on HT29 colon, 5.03% (active); in the assay with SNB-75 CNS, 13%. In addition, the growth with SNB-19 CNS was 34%; in the assay on U251 CNS, 13.6%; in the assay on PC-3 prostate it was 40.1%; in the assay on UACC-62 melanoma, 38.8%; with SK-MEL-28 melanoma it was 78.8%; in the assay with SK-MEL-2 melanoma it was 80.7%.
In the case of `COc1cc(-c2ccc3ncnc(NC(C)c4ccccc4)c3c2)cnc1OC` (configuration not stated), the growth was 76.3% with K-562 leukemia; 56.3% in the assay on MALME-3M melanoma; 36.1% in the assay on MDA-MB-231 breast; 26% in the assay with RXF 393 renal; 44.9% with SF-268 CNS; 37.1% with SF-295 CNS. The growth with SF-539 CNS was 47.2%; with UACC-257 melanoma it was 78.8%; in the assay with M14 melanoma, 68%; in the assay with HCT-15 colon, 52.9%; in the assay on HT29 colon, 65%; in the assay with SNB-75 CNS it was 32.8%. The growth is 48.7% with SNB-19 CNS; 63.4% with U251 CNS; 29.5% with PC-3 prostate; 63.4% in the assay with UACC-62 melanoma; 34.4% in the assay on LOX IMVI melanoma; 60.9% with SK-MEL-28 melanoma. In the assay on SK-MEL-2 melanoma, the growth is 47.3%.
